Test results published in the antibiotic and cytotoxicity screens of Wong et al. (2023).
About 3,300 (8.5%) of roughly 39,000 compounds were called active. This is one part of a sample in which actives are shown more often than they occur.

The compounds below were run on HepG2 (assay: cytotoxicity call (relative viability < 0.9)). Settings: 10 µM.

Row | SMILES | cytotoxicity call
1 | Cc1noc(C)c1NC(=O)Nc1ccc2c(c1)C(=O)N([C@H](C)CO)C[C@H](C)[C@@H](CN(C)C(=O)Nc1cccc3ccccc13)OCCCC[C@H](C)O2 | inactive
2 | C[C@@H]1CN([C@H](C)CO)C(=O)c2cccc(NC(=O)NC3CCCCC3)c2O[C@@H]1CN(C)Cc1ccc(Oc2ccccc2)cc1 | inactive
3 | C[C@H](CO)N1C[C@H](C)[C@H](CN(C)Cc2ccc(Oc3ccccc3)cc2)Oc2ccc(NC(=O)NC3CCCCC3)cc2CC1=O | inactive
4 | Cc1ccc(S(=O)(=O)N(C)C[C@@H]2Oc3ccc(NS(=O)(=O)c4c(C)noc4C)cc3C(=O)N([C@@H](C)CO)C[C@H]2C)cc1 | inactive
5 | COc1ccc(NC(=O)Nc2ccc3c(c2)C(=O)N([C@H](C)CO)C[C@H](C)[C@@H](CN(C)C(=O)CCC(F)(F)F)OCCCC[C@@H](C)O3)cc1 | inactive
6 | C[C@H]1CN([C@@H](C)CO)S(=O)(=O)c2ccc(-c3ccncc3)cc2O[C@H]1CN(C)Cc1ccc(Oc2ccccc2)cc1 | inactive
7 | C[C@@H]1CN([C@@H](C)CO)C(=O)c2cccc(NS(=O)(=O)c3ccc(F)cc3)c2O[C@@H]1CN(C)Cc1ccc(Oc2ccccc2)cc1 | active
8 | O=C(c1ccc(S(=O)(=O)N2CCCCCC2)cc1)N(Cc1cccnc1)c1nc2c(F)cc(F)cc2s1 | inactive
9 | COc1ccc(NC(=O)Nc2ccc3c(c2)C(=O)N([C@@H](C)CO)C[C@@H](C)[C@@H](CN(C)S(=O)(=O)c2c(C)noc2C)OCCCC[C@@H](C)O3)cc1 | inactive
10 | C[C@@H]1CCCCO[C@H](CN(C)Cc2ccc(Cl)c(Cl)c2)[C@@H](C)CN([C@H](C)CO)C(=O)c2cc(NC(=O)Nc3ccccc3)ccc2O1 | inactive
11 | CCS(=O)(=O)N1C[C@]2(CN(C2)S(=O)(=O)c2cn(cn2)C)c2c(n(c3cc(ccc23)OC)C)[C@H]1CO | inactive
12 | O=C(C[C@@H]1CC[C@H]2[C@@H](COC[C@H](O)CN2S(=O)(=O)c2cccc(F)c2)O1)NCc1ccc(Cl)c(Cl)c1 | inactive
13 | C[C@@H]1CCCCO[C@@H](CN(C)Cc2ccc3c(c2)OCO3)[C@H](C)CN([C@H](C)CO)C(=O)c2cc(NC(=O)c3ccccc3)ccc2O1 | inactive
14 | CN(C)C(=O)C[C@@H]1CC[C@@H]2[C@H](COC[C@@H](O)CN2S(=O)(=O)c2ccccc2)O1 | inactive
15 | C[C@H]1CN([C@@H](C)CO)C(=O)c2c(c3ccccc3n2C)-c2ccccc2CO[C@@H]1CN(C)CC1CCCCC1 | active
16 | O=C(C[C@H]1CC[C@@H]2[C@H](COC[C@H](O)CN2S(=O)(=O)c2ccc(F)cc2)O1)N[C@H]1CCN(Cc2ccccc2)C1 | inactive
17 | Cc1noc(C)c1S(=O)(=O)Nc1ccc2c(c1)C(=O)N([C@@H](C)CO)C[C@@H](C)[C@H](CN(C)Cc1ccccc1)OCCCC[C@H](C)O2 | inactive
18 | CC(C)NC(=O)N(C)C[C@@H]1Oc2ccc(NC(=O)CCCN(C)C)cc2C(=O)N([C@H](C)CO)C[C@@H]1C | inactive
19 | COc1cc(C(=O)N2CCC(N3CCN(C)CC3)CC2)ccc1Nc1ncc2c(n1)N(C)c1ccccc1C(=O)N2C | active
20 | C[C@@H]1CCCCO[C@H](CN(C)Cc2ccc(Cl)c(Cl)c2)[C@@H](C)CN([C@H](C)CO)C(=O)c2cc(NS(=O)(=O)c3cccs3)ccc2O1 | active
21 | C[C@H](CO)N1C[C@H](C)[C@@H](CN(C)Cc2ccc3c(c2)OCO3)Oc2ccc(NC(=O)CCN3CCOCC3)cc2CC1=O | inactive
22 | Cc1noc(C)c1NC(=O)N(C)C[C@@H]1Oc2c(NC(=O)Nc3cccc4ccccc34)cccc2C(=O)N([C@H](C)CO)C[C@@H]1C | inactive
23 | O=C1N[C@@H](Cc2ccccc2)C(=O)N2[C@@H]1C[C@@H](C(=O)NCc1ccc(F)cc1)[C@H]2c1cccc(OCCO)c1 | inactive
24 | Cc1noc(C)c1NC(=O)Nc1ccc2c(c1)C(=O)N([C@@H](C)CO)C[C@@H](C)[C@@H](CN(C)Cc1ccc3c(c1)OCO3)OCCCC[C@H](C)O2 | inactive

Row | SMILES | cytotoxicity call
25 | COc1ccc(NC(=O)N(C)C[C@H]2Oc3ncc(C#C[C@H](C)O)cc3C(=O)N([C@@H](C)CO)C[C@H]2C)cc1 | inactive
26 | COc1ccc(S(=O)(=O)Nc2ccc3c(c2)CC(=O)N([C@H](C)CO)C[C@@H](C)[C@H](CN(C)Cc2ccc(Cl)c(Cl)c2)O3)cc1 | active
27 | Cc1ccc(S(=O)(=O)n2cc([C@@H]3CC(=O)N(C(=O)OCc4ccccc4)[C@@H]3C(=O)Nc3cccc4cccnc34)c3ccccc32)cc1 | inactive
28 | Cc1ccc(S(=O)(=O)Nc2ccc3c(c2)C(=O)N([C@@H](C)CO)C[C@@H](C)[C@@H](CN(C)C(=O)Nc2ccccc2)OCCCC[C@H](C)O3)cc1 | inactive
29 | CO[C@H]1O[C@H](CO)[C@@H](OC(=O)Nc2ccccc2-c2ccccc2)[C@H](OC(=O)Nc2ccc3c(c2)OCO3)[C@H]1OC(=O)Nc1ccc2c(c1)OCO2 | inactive
30 | C[C@@H]1CCCCO[C@@H](CN(C)S(=O)(=O)c2ccccc2)[C@@H](C)CN([C@@H](C)CO)C(=O)c2cc(NC(=O)Nc3ccc4c(c3)OCO4)ccc2O1 | inactive
31 | CC(C)(C(=O)O)c1ccc(C(O)CCCN2CCC(C(O)(c3ccccc3)c3ccccc3)CC2)cc1.Cl (configuration not stated) | inactive
32 | Cc1noc(C)c1S(=O)(=O)Nc1ccc2c(c1)CC(=O)N([C@H](C)CO)C[C@@H](C)[C@@H](CN(C)S(=O)(=O)c1ccc(Cl)cc1)O2 | inactive
33 | COCCNC(=O)C[C@@H]1CC[C@@H]2[C@H](COC[C@@H](O)CN2C(=O)Nc2ccccc2OC)O1 | inactive
34 | CN(C)c1ccc(NC(=O)CN)cc1 | active
35 | COc1ccc(NC(=O)Nc2ccc3c(c2)CC(=O)N([C@@H](C)CO)C[C@@H](C)[C@H](CN(C)S(=O)(=O)c2cn(C)cn2)O3)cc1 | inactive
36 | C[C@@H]1CN([C@H](C)CO)C(=O)CCCn2nncc2CO[C@H]1CN(C)S(=O)(=O)c1cccc(C#N)c1 | inactive
37 | C[C@H]1CN([C@@H](C)CO)C(=O)c2cccc(NC(=O)C3CC3)c2O[C@H]1CN(C)C(=O)NC1CCCCC1 | inactive
38 | C[C@@H]1CN([C@H](C)CO)C(=O)Cc2cc(NC(=O)Nc3ccccc3)ccc2O[C@@H]1CN(C)Cc1ccc(C(=O)Nc2ccccc2N)cc1 | active
39 | O=C(C[C@@H]1CC[C@H]2[C@@H](COC[C@H](O)CN2C(=O)Nc2ccc(Cl)c(Cl)c2)O1)NCc1ccc(Cl)c(Cl)c1 | inactive
40 | CO[C@H]1CN(C)C(=O)c2cc(NS(=O)(=O)CC(F)(F)F)ccc2OC[C@H](C)N(Cc2ccccn2)C[C@@H]1C | inactive
41 | CCCNC(=O)C[C@@H]1CC[C@H]2[C@@H](COC[C@@H](O)CN2S(=O)(=O)c2ccc(Oc3ccccc3)cc2)O1 | inactive
42 | COc1ccc2c(c1)OCC(Cc1ccc(OC)c(O)c1)C2=O (configuration not stated) | active
43 | COc1ccc(NC(=O)Nc2cccc3c2O[C@@H](CN(C)Cc2ccc(Oc4ccccc4)cc2)[C@H](C)CN([C@@H](C)CO)C3=O)cc1 | active
44 | CC(C)NC(=O)N(C)C[C@H]1OCc2cn(nn2)CCCC(=O)N([C@H](C)CO)C[C@@H]1C | inactive
45 | C[C@@H]1CN([C@@H](C)CO)C(=O)c2cc(NC(=O)Nc3cccc4ccccc34)ccc2O[C@H]1CN(C)Cc1ccc(C(F)(F)F)cc1 | active
46 | C[C@H](CO)N1C[C@H](C)[C@@H](CN(C)S(=O)(=O)c2ccc(F)cc2)Oc2c(NS(=O)(=O)c3ccccc3)cccc2C1=O | inactive
47 | C[C@@H]1CCCCO[C@@H](CN(C)Cc2ccc(C(=O)Nc3ccccc3N)cc2)[C@@H](C)CN([C@H](C)CO)C(=O)c2cc(NC(=O)CCC(F)(F)F)ccc2O1 | inactive
48 | C[C@@H]1CN([C@H](C)CO)C(=O)c2cc(N(C)C)ccc2O[C@@H](C)CCCCO[C@@H]1CN(C)S(C)(=O)=O | inactive

Row | SMILES | cytotoxicity call
49 | COCCNC(=O)C[C@H]1CC[C@@H](NS(=O)(=O)c2ccc(C)cc2)[C@H](CO)O1 | inactive
50 | C[C@@H]1CN([C@@H](C)CO)C(=O)CCCn2nncc2CO[C@H]1CN(C)C(=O)Nc1ccc2c(c1)OCO2 | inactive
51 | NC[C@@H](O)C1CCCCC1 | inactive
52 | Cc1ccc(-n2nc(C(C)(C)C)cc2NC(=O)Nc2ccc(OCCN3CCOCC3)c3ccccc23)cc1 | active
53 | COc1ccc(NC(=O)Nc2ccc3c(c2)C(=O)N([C@H](C)CO)C[C@@H](C)[C@@H](CN(C)Cc2ccc(-c4ccccc4)cc2)O3)cc1 | active
54 | C[C@@H]1CN([C@@H](C)CO)C(=O)Cc2cc(NC(=O)C3CCCCC3)ccc2O[C@H]1CN(C)Cc1ccc(Cl)c(Cl)c1 | inactive
55 | Cc1ccc(S(=O)(=O)Nc2cccc3c2O[C@@H](CN(C)Cc2ccc(-c4ccccc4)cc2)[C@@H](C)CN([C@@H](C)CO)C3=O)cc1 | inactive
56 | COc1ccc2c3c([nH]c2c1)[C@@H](CO)N(C[C@]13CCN(CC1)Cc1cc(ccc1F)F)C(=O)Nc1ccc(cc1)F | inactive
57 | C[C@@H]1CN([C@H](C)CO)C(=O)c2cccc(NC(=O)Nc3ccccc3)c2O[C@H]1CN(C)Cc1ccc(C(F)(F)F)cc1 | active
58 | C[C@H]1CN([C@@H](C)CO)C(=O)c2cc(NC(=O)Nc3ccc(F)cc3)ccc2O[C@H]1CN(C)Cc1ccc(Cl)c(Cl)c1 | inactive
59 | C[C@H](CO)N1C[C@H](C)[C@@H](CN(C)C(=O)NC2CCCCC2)OCc2ccccc2-c2c(n(C)c3ccccc23)C1=O | inactive
60 | C[C@@H]1CN([C@H](C)CO)C(=O)c2cccc(NS(=O)(=O)c3cccs3)c2O[C@@H]1CN(C)Cc1ccc(-c2ccccc2)cc1 | inactive
61 | COc1cc(/C=C/C(=O)N2CCC=CC2=O)cc(OC)c1OCCOCCOCCOCCC(=O)OC(C)(C)C | active
62 | C[C@H](CO)N1C[C@H](C)[C@@H](CN(C)C(=O)Cc2ccncc2)Oc2cc(C#CC3(O)CCCC3)ccc2S1(=O)=O | inactive
63 | C[C@@H]1CCCCO[C@H](CN(C)S(=O)(=O)c2ccccc2)[C@@H](C)CN([C@H](C)CO)C(=O)c2cc(NC(=O)c3ccccc3)ccc2O1 | inactive
64 | C[C@@H]1CCCCO[C@H](CN(C)S(=O)(=O)c2ccc(Cl)cc2)[C@@H](C)CN([C@H](C)CO)C(=O)c2cc(NC(=O)c3ccccc3)ccc2O1 | inactive
65 | COc1ccc([Si](C)(C)[C@@H]2[C@@H](CCn3cc([C@H](O)c4ccccc4)nn3)O[C@]3(C(=O)N(C)c4c(Br)cc(C)cc43)[C@H]2C)cc1 | inactive
66 | C[C@H]1CCCCO[C@H](CN(C)C(=O)Nc2cccc3ccccc23)[C@@H](C)CN([C@@H](C)CO)C(=O)c2cc(NC(=O)c3ccncc3)ccc2O1 | inactive
67 | CC[C@H]1Sc2ccccc2NC1=O | inactive
68 | C[C@@H]1CCCCO[C@@H](CN(C)CC2CC2)[C@H](C)CN([C@@H](C)CO)C(=O)c2cc(NC(=O)Nc3cccc4ccccc34)ccc2O1 | inactive
69 | C[C@H](NC(=O)C[C@@H]1C[C@H]2c3cc(NC(=O)Nc4ccc(C(F)(F)F)cc4)ccc3O[C@H]2[C@@H](CO)O1)c1ccccc1 | inactive
70 | Cc1cc(=O)oc2c(O)c(O)ccc12 | active
71 | Cc1ncsc1-c1ccc(CNC(=O)[C@@H]2C[C@@H](O)CN2C(=O)[C@H](C(C)C)N2Cc3ccccc3C2=O)cc1 | inactive
72 | COc1ccc(-c2coc3cc(OC)ccc3c2=O)c(O)c1 | inactive
